Pf growth 48h: Primary qHTS for delayed death inhibitors of the malarial parasite plastid, 48 hour incubation. Potency, µM (titrated, usually from 28.7 µM), without a hit: at the highest dose activity change, negative = inhibition, hits mostly inhibitors. hit rate 5.9% among 310,000. P. falciparum luciferase growth in erythrocytes, 48 h; note: potency is the fitted concentration of half-maximal effect; % is set by controls: 0 for no effect and ±100 for the full control effect
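Read-out is firefly luciferase luminescence from an integrated reporter in P. falciparum, so falling signal marks reduced parasite growth. Infected erythrocytes were at 2% hematocrit and 0.1% parasitemia (final) in Albumax-supplemented RPMI 1640.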
Shiga toxin inh: A qHTS for Small Molecule Inhibitors of Shiga Toxin; Vero cells, Shiga toxin protein synthesis inhibition reporter; inhibition, % at 38.7 µM; AID 2315, 2010; hit rate 9.2% among 290,000; in the data active = inhibition mostly above about 28%, no sharp cut-off; inactive = mostly below about 43%; note: 0% is about no effect
CHX counter: Cycloheximide Counterscreen for Small Molecule Inhibitors of Shiga Toxin | cell reporter, cycloheximide protein synthesis inhibition counterscreen | max response, % | hit rate 12% among 300,000 | AID 2314, 2010; in the data active = max response mostly above about 13%, no sharp cut-off; inactive = mostly below about 14%; note: read at 38.3 µM for the half of the compounds with a filed dose; 0% is about no effect
Pf growth 96h: Primary qHTS for delayed death inhibitors of the malarial parasite plastid, 96 hour incubation | Potency, µM (top dose mostly 28.7 µM), inactives show top-dose activity change, negative = inhibition, usual class: inhibitors | AID 504834, 2011 | P. falciparum luciferase reporter growth, 96 h | hit rate 6.9% among 320,000; note: potency is the fitted concentration of half-maximal effect; % is set by controls: 0 for no effect and ±100 for the full control effect
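Erythrocytes infected with luciferase-expressing P. falciparum were dispensed at 2% hematocrit and 0.05% parasitemia (final), then incubated with compounds 96 hours at 37 C in 5% CO2. Luminescence after detection reagent addition reported growth.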
Sm TGR inh: qHTS Assay for the Inhibitors of Schistosoma Mansoni Peroxiredoxins. purified TGR, DTNB reduction, TNB absorbance 405 nm. Schistosoma mansoni thioredoxin glutathione reductase (TGR), Q962Y6. hit rate 3% among 360,000. AID 485364, 2010. Potency, µM (highest dose often 114 µM), for the others: at the top dose activity change, negative = inhibition, actives largely listed as inhibitors; note: potency is the fitted concentration of half-maximal effect; % is set by controls: 0 for no effect and ±100 for the full control effect; nearly all actives have a fitted effect of over 60% in size
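TGR 20 nM + NADPH 100 uM (dispensed conc.), cpd preinc 15 min RT; start with NADPH (500 uM addition) then DTNB (15 mM addition). Kinetic TNB absorbance, 405 nm filter. Four-parameter Hill fit across titration.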
NS1 inh: qHTS Assay for Inhibitors of Influenza NS1 Protein Function; AID 2326, 2010; hit rate 0.4% among 270,000; Potency, µM (titrated, usually from 46.1 µM), inactives show at the highest dose activity, positive = more growth; calls by dose curve; note: potency is the fitted concentration of half-maximal effect; actives are rising curves; nearly all actives have a fitted effect of over 50% in size
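Recovery from NS1-induced slow growth read by OD600 in budding yeast switched to galactose assay medium (pH 6.0, -URA) at 1:100 dilution. Compound 23 nl per well; the matching strain lacking NS1 serves as control.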
An asterisk follows results filed as active; ? = inconclusive; . = not tested or not shown; [ ] = dose if it differs, or a comment. This is a sample that favours compounds with a hit; in the whole collection about 21% have one here. Unless noted, calls come from the whole dose curve; as a rule, active = well fitted curve in the direction sought with a large enough effect; inconclusive = small, poorly fitted or top-dose-only effect, or another doubt; inactive = no such curve, though single readings can be large; an effect the other way counts as inactive or inconclusive.

SMILES	Pf growth 48h	Shiga toxin inh	CHX counter	Pf growth 96h	Sm TGR inh	NS1 inh
CC(=O)Nc1ccc(S(=O)(=O)N(C#N)c2nc(C)cc(C)n2)cc1	12.5%	-2.4	-1.3	-2.1%	-6.3%	23.1%
CCOC(=O)c1cccc(NC(=O)c2cncc(Br)c2)c1	?	45.8*	41.4*	-23.4%	-5.1%	1.6%
Cc1cccc(C2c3[nH]c4ccccc4c3CCN2C(=O)Cc2nc(-c3ccccc3)n[nH]2)n1 (stereo not drawn)	11.7µM*	-11.2	-2.0	16.9%	3.9%	11.6%
Cc1csc(-c2cccnc2)n1	-3.4%	11.8	-2.4	11.3%	16.7%	-9.8%
Cc1nc(C(C)NC(=O)c2cc(COc3ccc(C)c(C)c3)on2)c(C)s1 (stereo not drawn)	-2.5%	125.1*	41.5*	?	7.2%	-46.7%
O=C(CCn1cnnn1)Nc1ccc(F)cc1	96.4%	66.2*	26.4*	1.4%	26.7%	5.5%
CN(C)CCCN(C(=O)c1ccc2c(c1)CCCC2)c1nc2ccc(Cl)cc2s1	8.28µM*	-3.1	-8.0	1.85µM*	-0.5%	-13.0%
COc1cc(C2NC(=O)c3ccccc3O2)cc(OC)c1OC (stereo not drawn)	.	14.2	5.2	?	0.0%	0.0%
CCn1nc(C)c(CN2CCc3c([nH]c4ccccc34)C2c2ccc(F)c(OC)c2)c1C (stereo not drawn)	2.62µM*	19.4	16.5*	?	-7.5%	-7.1%
Cn1c(SCc2c(F)cccc2Cl)nnc1-c1cccs1	-22.8%	68.3*	27.8*	?	6.5%	-9.9%
Cc1onc(-c2c(F)cccc2Cl)c1C(=O)N(C)CCc1ccccn1	89.7%	-9.5	8.6	3.5%	3.0%	-4.6%
COc1ccc(F)cc1S(=O)(=O)n1nc(C)cc1C	-4.3%	8.0	-3.9	-29.1%	8.3%	8.0%
O=C(c1cc(-c2ccccc2Cl)on1)N1CCCC1	0.0%	32.9	14.2*	323.9%	-9.7%	-2.9%
N#CC1=C(N)N(c2ccc(F)cc2)C2=C(C1c1ccc(O)cc1)S(=O)(=O)CC2 (stereo not drawn)	?	8.9	-3.7	-34.4%[5.75 µM]	1.78µM*	.
CCCNC(=O)C(Cc1cccc(C#N)c1)NC(=O)c1cccc([N+](=O)[O-])c1 (stereo not drawn)	?	.	.	?	-2.5%	.
O=C(O)c1ccc(S(=O)(=O)N[C@H](Cc2ccc([N+](=O)[O-])cc2)C(=O)O)cc1	2.1%	-2.4	3.2	8.4%	1.6%	.
Cc1ccc(CC(=O)O/N=C(\N)c2ccncc2)cc1	-10.3%	59.5	29.9*	10.1%	-0.3%	-15.6%
O=C(O)c1cccc(NC2=C(n3nnc4ccccc43)C(=O)c3ccccc3C2=O)c1	5.22µM*	6.3	-1.4	1.85µM*	44.7µM*	1.3%
CCCCNC(=O)c1ccc(CS(=O)(=O)c2ccc(OC)cc2)o1	.	-5.9	6.0	0.0%	-31.8%	-5.5%
COc1ccc(/C=N/NC(=O)c2cccc(NC(=O)c3ccccc3Cl)c2)cc1	-31.1%	40.5	49.5*	3.6%	5.0%	18.3%
COc1ccc(N=C(C)C2=C(O)CSC2=O)cc1	.	45.4	39.8*	2.2%	?	-3.9%
OCCN(CC#CCn1c2ccccc2c2ccccc21)CCO	6.1%	10.8	-1.4	10.4%	-19.0%	-1.1%
COC(=O)c1ccc(NC(=S)Nc2ccc3ccccc3c2)cc1	12.5%	16.7	-0.6	-10.4%	-32.2%	-1.6%
Cc1cccc(C(=O)N2CCc3cc(-c4nc(NC(=O)CN5CCCC5)sc4C)ccc32)c1	?	1.9	1.0	16.7%	1.5%	7.1%
COc1ccc(N(C(C)=O)c2nc(C)cc(C)c2C#N)c(OC)c1	-9.3%	13.7	-3.2	3.5%	.	-2.3%
SMILES	Pf growth 48h	Shiga toxin inh	CHX counter	Pf growth 96h	Sm TGR inh	NS1 inh
COc1ccc(CNC(C)C23CC4CC(CC(C4)C2)C3)c(OC)c1OC (stereo not drawn)	11.7µM*	-3.2	-3.8	9.28µM*	-4.5%	-4.7%
Cc1ccccc1NC(=O)COC(=O)c1cc(=O)c2ccccc2o1	-26.5%	2.7	-2.3	-1.7%	-1.0%	.
CCOc1ccccc1Oc1cn[nH]c1-c1ccc(OCC(=O)NN)cc1O	.	-8.6	-1.4	13.1µM*	-10.3%	?
Cc1ccc2c(c1)c1c(n2CC(O)Cn2c(C)nc3ccccc32)/C(=N\O)CCC1 (stereo not drawn)	11.7µM*	-4.7	-1.1	?	3.9%	-63.4%
O=C(Nc1ccccc1)N1CCCC(CNS(=O)(=O)Cc2ccccc2)C1 (stereo not drawn)	10.9%	10.1	12.9*	-5.5%	-15.7%	-3.7%
Cc1ccc(NC(=S)NC(=O)C2CC2)cc1Cl	-25.6%	52.9*	28.1*	9.28µM*	?	-22.2%
CC(=O)c1sc(NC(=O)CCN2C(=O)c3ccccc3C2=O)nc1C	3.3%	-13.4	-1.0	-19.3%	-5.4%	5.8%
CCn1c2ccccc2c2cc(NC(=O)c3cccc(OC)c3OC)ccc21	-14.6%	16.1	1.6	4.15µM*	1.5%	?
O=C(COC(=O)c1ccco1)c1ccc(F)cc1	12.6%	110.3*	54.6*	?	5.1%	-1.5%
O=C(c1cc(Sc2cccc(Cl)c2)nc2ccccc12)N1CCN(c2ccccn2)CC1	?	9.1	-0.4	?	4.9%	.
CCN1CCN(c2ccc(S(=O)(=O)N3CCCCC3)cc2NC(=O)COc2ccc(Cl)c(C)c2)CC1	4.65µM*	-4.3	0.8	?	-17.6%	23.5%
Cc1cc(NC(=O)/C=C/c2ccccc2)no1	.	63.2*	41.0*	-18.1%	6.5%	-112.4%
O=C(O)CC1C(=O)NCCN1C/C=C/c1ccccc1 (stereo not drawn)	-0.2%	6.2	-4.3	24.7%	39.8µM*	5.6%
CC(=O)Nc1ccc(C)cc1-c1nc2ccccc2n(CC(=O)Nc2cc(Cl)ccc2C)c1=O	.	.	.	.	-1.8%	.
Cc1ccc2c(c1)-c1cc(C)nn1C(c1ccc3c(c1)OCO3)N2 (stereo not drawn)	-21.9%	28.5	16.0*	?	2.2%	-52.4%
O=S(=O)(NCCO)c1cc[c]([Sb])cc1	.	.	.	.	.	-5.8%
COc1cc2c(C#N)c(N3CCN(C)CC3)nc(N)c2c(N)n1	15.2%	-8.9	1.6	.	-7.7%	-7.0%
Cc1cn2c(=O)cc(COc3ccc(NC(=O)c4ccccc4C)cc3)nc2s1	.	.	.	.	1.8%	.
CC(C)(C)c1ccc(Cn2c(=O)cnc3ccccc32)cc1	?	89.6*	38.2*	?	2.3%	10.0%
